Records with an inconclusive call do not appear. Active and inactive are the calls of the source. How the source made its calls, unless noted: active means hit-call score of the fitted dose curve at least 0.9, where 1 is the maximum; inactive means score below 0.9.
Experiments:
[1] = target: Paired box protein Pax-6 (Homo sapiens) (UniProt P26367); test: ATG_Pax6_CIS: Attagene CIS-FACTORIAL HepG2 Assay for human Paired Box 6 (PAX6) (AID 2282956); details: HepG2 CIS-FACTORIAL PAX6 reporter transcription, RNA readout; actives raise or lower the signal
How it was run: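 Multiplexed cis-reporter HepG2 system; 24 h treatment; reporter mRNA read by RT-PCR/CE fluorescence; bidirectional fit vs DMSO.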

[2] = ATG_PPRE_CIS: Attagene CIS-FACTORIAL HepG2 Assay for human Peroxisome Proliferator-activated Response Element (PPRE) (AID 2282958); details: HepG2 PPRE cis-element reporter, Attagene transcription factor profiling; actives raise or lower the signal
How it was run: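 After human HepG2 hepatoma cells were transiently transfected with cis-promoter reporter constructs, they were exposed to test chemicals for 24 hours. Reporter RNA was then reverse-transcribed, PCR-amplified, FAM-labeled, HpaI-digested and quantified by capillary electrophoresis.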

[3] = ATG_RORE_CIS: Attagene CIS-FACTORIAL HepG2 Assay for human RAR-related Orphan Receptor Element (RORE) (AID 2282959); details: HepG2 Attagene cis-factorial RORE reporter, mRNA; actives raise or lower the signal
How it was run: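 Measured here: transcript induction of a cis-regulated reporter in HepG2 cells transiently transfected via FuGene 6. After 24 h, RNA was processed by RT-PCR and fluorescent capillary electrophoresis; DMSO defined baseline activity.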

[4] = ATG_Sox_CIS: Attagene CIS-FACTORIAL HepG2 Assay for human SRY-box transcription factor (SOX) (AID 2282960); details: HepG2 Attagene cis-factorial SOX reporter, mRNA; actives raise or lower the signal
How it was run: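 Using transiently transfected HepG2 cells, reporter transcription driven by cis elements was assessed 24 h after dosing. Signal was fluorescence of capillary-separated RT-PCR products, with DMSO defining baseline activity.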

[5] = target: Transcription factor Sp1 (Homo sapiens) (UniProt P08047); test: ATG_Sp1_CIS: Attagene CIS-FACTORIAL HepG2 Assay for human Specificity Protein 1 (Sp1) (AID 2282961); details: HepG2 Sp1 cis-reporter transcription, actives raise or lower the signal
How it was run: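 After transient transfection of HepG2 cells with cis-promoter reporter units and 24 h chemical treatment, reporter transcripts were quantified by RT-PCR and capillary electrophoresis fluorescence. Gain- and loss-of-signal fitted against DMSO.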

[6] = ATG_SREBP_CIS: Attagene CIS-FACTORIAL HepG2 Assay for human Sterol Regulatory Element Binding (SREBP) (AID 2282962); details: HepG2 Attagene cis-factorial SREBP reporter, mRNA; actives raise or lower the signal
How it was run: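 mRNA induction of transfected cis-promoter reporters in HepG2 cells, 24 h post-dose. Detection: RT-PCR with 6-FAM-labelled products, HpaI digest, capillary electrophoresis. DMSO served as negative control and baseline.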

[7] = target: Signal transducer and activator of transcription 3 (Homo sapiens) (UniProt P40763); test: ATG_STAT3_CIS: Attagene CIS-FACTORIAL HepG2 Assay for human Signal Transducer and Activator of Transcription 3 (STAT3) (AID 2282963); details: HepG2, Attagene cis-factorial STAT3 reporter transcription; actives raise or lower the signal
How it was run: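 After a 24 h compound incubation, total RNA from MRTU-transfected HepG2 cells was converted to cDNA and reporter sequences PCR-amplified, labelled and profiled by capillary electrophoresis. Gain and loss of signal were referenced to DMSO.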

[8] = ATG_TCF_b_cat_CIS: Attagene CIS-FACTORIAL HepG2 Assay for human T-Cell-Factor with beta-catenin (TCF/b-cat) (AID 2282965); details: HepG2 TCF/beta-catenin cis-reporter transcription, actives raise or lower the signal
How it was run: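 Endogenous transcription factor activity is captured through cis-promoter reporter constructs transiently introduced into human HepG2 liver cells. Induced reporter mRNA is measured after 24 h and fitted bidirectionally relative to DMSO.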

[9] = ATG_TAL_CIS: Attagene CIS-FACTORIAL HepG2 Assay for human TAL Basal Promoter (AID 2282966); details: HepG2 Attagene cis-factorial TAL promoter reporter; actives raise or lower the signal;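 further: background control endpoint measuring basal TAL promoter reporter mRNA not a specific factor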
How it was run: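 HepG2 cells transiently transfected with multiplexed cis-promoter reporter units, dosed 24 h. Reporter mRNA quantified by RT-PCR, 6-FAM labelling, HpaI digestion and capillary electrophoresis; TAL basal promoter serves as background control, fitted bidirectionally versus DMSO.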

[10] = ATG_TGFb_CIS: Attagene CIS-FACTORIAL HepG2 Assay for human Transforming Growth Factor (TGF) (AID 2282967); details: HepG2 Attagene CIS TGFb reporter, mRNA transcription; actives raise or lower the signal
How it was run: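 Endogenous TGFB1-linked transcription factor activity read as reporter mRNA via RT-PCR and capillary electrophoresis, 24 h after dosing transiently transfected HepG2 cells. Gain or loss of signal fitted relative to DMSO.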

[11] = ATG_VDRE_CIS: Attagene CIS-FACTORIAL HepG2 Assay for human Vitamin D Receptor Element (VDRE) (AID 2282968); details: HepG2 VDRE cis-reporter transcription, actives raise or lower the signal
How it was run: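 In transiently transfected HepG2 liver cells, gain or loss of reporter mRNA after 24 h exposure is scored relative to DMSO, using fluorescence detection by capillary electrophoresis of RT-PCR products.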

[12] = ATG_TA_CIS: Attagene CIS-FACTORIAL HepG2 Assay for human TA Basal Promoter (AID 2282964); details: HepG2 Attagene CIS-factorial TA basal promoter reporter; actives raise or lower the signal
How it was run: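 Background-control readout: TA basal promoter reporter mRNA, fitted in both directions relative to DMSO. Measured by RT-PCR and capillary electrophoresis 24 hours after treating HepG2 human liver cells transiently carrying multiplexed cis-regulated reporter constructs.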

[13] = target: X-box-binding protein 1 (Homo sapiens) (UniProt P17861); test: ATG_Xbp1_CIS: Attagene CIS-FACTORIAL HepG2 Assay for human X-box Binding Protein 1 (XBP1) (AID 2282972); details: HepG2 XBP1 cis-element reporter, Attagene multiplex; actives raise or lower the signal
How it was run: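 Fluorescence-labelled cDNA fragments from reporter transcripts, separated by capillary electrophoresis, give the signal. Source: HepG2 cells transfected with promoter-driven reporter units, harvested 24 h post-dose. DMSO served as reference for bidirectional curve fitting.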

[14] = target: Estrogen receptor (Homo sapiens) (UniProt P03372); test: ATG_ERa_TRANS: Attagene TRANS-FACTORIAL HepG2 Assay for human Estrogen Receptor alpha (ERa) (AID 2282970; active means hit-call score of the fitted dose curve at least 0.9, where 1 is the maximum); details: HepG2 Attagene TRANS ERa GAL4 reporter, mRNA
How it was run: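 HepG2 cells transiently transfected with multiplexed GAL4-UAS reporter units read out chimeric NR-Gal4 activity. After 24 h compound exposure, reporter mRNA was quantified by RT-PCR, 6-FAM labeling, HpaI digestion and capillary electrophoresis, relative to DMSO.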

[15] = target: Steroid hormone receptor ERR1 (Homo sapiens) (UniProt P11474); test: ATG_ERRa_TRANS: Attagene TRANS-FACTORIAL HepG2 Assay for human Estrogen-Related Receptor alpha (ERRa) (AID 2282971; active means hit-call score of the fitted dose curve at least 0.9, where 1 is the maximum); details: HepG2 Attagene TRANS reporter, ERRa transactivation
How it was run: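 HepG2 cells transiently transfected with GAL4-UAS reporter units and chimeric NR-Gal4 constructs; after 24 hour compound incubation, reporter mRNA quantified by RT-PCR, fluorescent labelling and capillary electrophoresis, gain of signal versus DMSO.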

[16] = target: Estrogen-related receptor gamma (Homo sapiens) (UniProt P62508); test: ATG_ERRg_TRANS: Attagene TRANS-FACTORIAL HepG2 Assay for human Estrogen-Related Receptor gamma (ERRg) (AID 2282977; active means hit-call score of the fitted dose curve at least 0.9, where 1 is the maximum;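 further: hits increase reporter signal over DMSO so potencies reflect activators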); details: HepG2 Attagene TRANS reporter, ERRg transactivation
How it was run: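 Transient HepG2 transfectants, 24 h compound exposure, GAL4-UAS reporter mRNA by RT-PCR/6-FAM labelling/capillary electrophoresis; positive direction vs DMSO.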

[17] = ATG_GAL4_TRANS: Attagene TRANS-FACTORIAL HepG2 Assay for GAL4 (Internal Marker) (AID 2282976; active means hit-call score of the fitted dose curve at least 0.9, where 1 is the maximum); details: HepG2 Attagene TRANS GAL4 internal marker reporter
How it was run: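 Background-control readout: GAL4-UAS reporter transcript in transiently transfected HepG2 cells after 24 h compound exposure. Measured by RT-PCR, 6-FAM primer extension, HpaI digest and capillary electrophoresis; gain-of-signal fit versus DMSO.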

[18] = ATG_M_19_TRANS: Attagene TRANS-FACTORIAL HepG2 Assay for M19 Transcription Factor (Internal Marker) (AID 2282974; active means hit-call score of the fitted dose curve at least 0.9, where 1 is the maximum); details: HepG2 Attagene TRANS-FACTORIAL M19 internal marker reporter
How it was run: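 Gain-of-signal in reporter mRNA, relative to DMSO, was scored from capillary electrophoresis fluorescence. HepG2 cells carried transiently transfected multiple reporter transcription units and were incubated with test chemicals for 24 h.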

Measured: AC50

X-box-binding protein 1 (Homo sapiens), sequence (P17861 whole entry, looked up, the tested form may be a part): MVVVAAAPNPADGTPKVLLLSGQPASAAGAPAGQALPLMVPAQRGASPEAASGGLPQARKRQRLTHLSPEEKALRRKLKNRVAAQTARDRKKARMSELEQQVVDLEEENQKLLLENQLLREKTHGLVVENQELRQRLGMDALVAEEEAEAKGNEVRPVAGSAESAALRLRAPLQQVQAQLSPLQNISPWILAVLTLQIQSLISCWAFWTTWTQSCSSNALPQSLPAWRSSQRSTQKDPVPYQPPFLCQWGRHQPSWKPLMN
Paired box protein Pax-6 (Homo sapiens), sequence (P26367 whole entry, looked up): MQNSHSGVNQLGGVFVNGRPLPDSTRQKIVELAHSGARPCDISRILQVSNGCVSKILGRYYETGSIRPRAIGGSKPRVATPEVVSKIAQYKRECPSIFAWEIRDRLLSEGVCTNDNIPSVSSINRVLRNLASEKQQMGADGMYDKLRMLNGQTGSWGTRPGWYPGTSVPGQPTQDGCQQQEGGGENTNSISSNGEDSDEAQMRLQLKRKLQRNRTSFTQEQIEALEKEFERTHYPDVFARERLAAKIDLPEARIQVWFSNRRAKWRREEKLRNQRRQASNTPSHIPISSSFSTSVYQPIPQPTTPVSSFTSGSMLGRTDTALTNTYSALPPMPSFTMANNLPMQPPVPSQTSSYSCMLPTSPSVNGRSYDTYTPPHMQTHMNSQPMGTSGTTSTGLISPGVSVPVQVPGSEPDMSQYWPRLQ
Transcription factor Sp1 (Homo sapiens), sequence (P08047 whole entry, looked up): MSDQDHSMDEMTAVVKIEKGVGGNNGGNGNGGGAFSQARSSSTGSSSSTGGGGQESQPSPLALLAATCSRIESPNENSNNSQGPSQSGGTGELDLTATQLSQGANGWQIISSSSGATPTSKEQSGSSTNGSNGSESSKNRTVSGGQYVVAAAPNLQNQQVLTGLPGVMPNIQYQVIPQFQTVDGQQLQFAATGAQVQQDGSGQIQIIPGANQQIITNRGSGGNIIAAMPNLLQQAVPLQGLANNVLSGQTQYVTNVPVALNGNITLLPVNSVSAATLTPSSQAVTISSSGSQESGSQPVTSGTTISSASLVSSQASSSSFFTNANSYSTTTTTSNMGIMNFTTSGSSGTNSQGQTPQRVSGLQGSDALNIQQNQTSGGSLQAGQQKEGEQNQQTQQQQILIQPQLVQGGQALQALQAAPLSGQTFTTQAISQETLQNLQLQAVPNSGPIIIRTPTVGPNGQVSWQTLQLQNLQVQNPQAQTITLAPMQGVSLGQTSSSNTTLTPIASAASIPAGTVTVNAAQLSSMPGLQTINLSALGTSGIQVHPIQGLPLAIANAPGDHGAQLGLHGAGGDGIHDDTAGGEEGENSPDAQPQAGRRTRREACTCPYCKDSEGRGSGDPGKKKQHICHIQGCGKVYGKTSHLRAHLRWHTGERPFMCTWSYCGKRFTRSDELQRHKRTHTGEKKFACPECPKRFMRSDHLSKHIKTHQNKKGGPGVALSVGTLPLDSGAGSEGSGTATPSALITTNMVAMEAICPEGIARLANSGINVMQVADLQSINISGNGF
Estrogen receptor (Homo sapiens), sequence (P03372 whole entry, looked up, the tested form may be a part): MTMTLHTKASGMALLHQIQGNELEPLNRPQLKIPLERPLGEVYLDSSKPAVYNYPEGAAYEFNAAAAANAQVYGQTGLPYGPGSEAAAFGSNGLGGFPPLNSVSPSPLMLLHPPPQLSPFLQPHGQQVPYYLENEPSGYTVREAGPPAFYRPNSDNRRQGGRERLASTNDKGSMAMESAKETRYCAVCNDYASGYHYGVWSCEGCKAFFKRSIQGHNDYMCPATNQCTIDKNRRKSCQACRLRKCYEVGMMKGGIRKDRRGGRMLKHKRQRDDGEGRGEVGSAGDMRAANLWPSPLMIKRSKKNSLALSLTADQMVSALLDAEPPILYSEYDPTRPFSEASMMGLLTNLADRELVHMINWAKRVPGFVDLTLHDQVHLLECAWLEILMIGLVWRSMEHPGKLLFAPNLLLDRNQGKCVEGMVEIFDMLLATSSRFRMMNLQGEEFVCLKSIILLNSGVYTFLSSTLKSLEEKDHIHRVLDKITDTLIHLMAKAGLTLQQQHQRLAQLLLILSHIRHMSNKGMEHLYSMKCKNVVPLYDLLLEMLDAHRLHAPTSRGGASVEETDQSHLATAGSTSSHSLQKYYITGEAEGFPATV
Signal transducer and activator of transcription 3 (Homo sapiens), sequence (P40763 whole entry, looked up): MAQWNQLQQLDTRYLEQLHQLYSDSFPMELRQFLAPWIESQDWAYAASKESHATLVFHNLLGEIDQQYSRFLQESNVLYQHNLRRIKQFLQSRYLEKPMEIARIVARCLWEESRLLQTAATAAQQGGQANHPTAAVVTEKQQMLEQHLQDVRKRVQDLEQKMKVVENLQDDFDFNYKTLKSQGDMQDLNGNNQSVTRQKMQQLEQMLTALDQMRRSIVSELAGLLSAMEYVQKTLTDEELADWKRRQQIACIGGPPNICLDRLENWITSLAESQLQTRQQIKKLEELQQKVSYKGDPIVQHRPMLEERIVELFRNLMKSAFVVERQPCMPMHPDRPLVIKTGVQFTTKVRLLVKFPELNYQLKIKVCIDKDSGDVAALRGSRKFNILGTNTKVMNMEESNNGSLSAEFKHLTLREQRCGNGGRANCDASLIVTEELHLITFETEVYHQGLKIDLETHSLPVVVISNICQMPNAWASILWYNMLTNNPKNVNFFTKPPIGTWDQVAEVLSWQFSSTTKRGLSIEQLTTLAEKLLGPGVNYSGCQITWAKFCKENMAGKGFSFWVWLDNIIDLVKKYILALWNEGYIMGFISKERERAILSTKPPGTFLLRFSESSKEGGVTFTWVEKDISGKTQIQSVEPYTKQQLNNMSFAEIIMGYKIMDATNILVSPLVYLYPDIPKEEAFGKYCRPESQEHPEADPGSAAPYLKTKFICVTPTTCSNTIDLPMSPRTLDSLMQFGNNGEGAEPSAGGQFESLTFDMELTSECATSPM
Steroid hormone receptor ERR1 (Homo sapiens), sequence (P11474 whole entry, looked up, the tested form may be a part): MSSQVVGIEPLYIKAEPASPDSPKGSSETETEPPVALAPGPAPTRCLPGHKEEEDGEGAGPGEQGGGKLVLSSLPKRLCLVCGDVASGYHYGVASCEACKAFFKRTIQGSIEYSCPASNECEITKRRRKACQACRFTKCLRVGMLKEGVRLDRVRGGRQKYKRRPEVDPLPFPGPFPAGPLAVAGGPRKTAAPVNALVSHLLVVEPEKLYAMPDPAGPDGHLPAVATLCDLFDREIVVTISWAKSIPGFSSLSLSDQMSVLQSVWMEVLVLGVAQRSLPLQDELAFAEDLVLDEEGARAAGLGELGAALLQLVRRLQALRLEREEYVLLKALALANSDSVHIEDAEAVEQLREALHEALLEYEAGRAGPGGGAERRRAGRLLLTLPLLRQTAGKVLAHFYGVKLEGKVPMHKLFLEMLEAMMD
Estrogen-related receptor gamma (Homo sapiens), sequence (P62508 whole entry, looked up, the tested form may be a part): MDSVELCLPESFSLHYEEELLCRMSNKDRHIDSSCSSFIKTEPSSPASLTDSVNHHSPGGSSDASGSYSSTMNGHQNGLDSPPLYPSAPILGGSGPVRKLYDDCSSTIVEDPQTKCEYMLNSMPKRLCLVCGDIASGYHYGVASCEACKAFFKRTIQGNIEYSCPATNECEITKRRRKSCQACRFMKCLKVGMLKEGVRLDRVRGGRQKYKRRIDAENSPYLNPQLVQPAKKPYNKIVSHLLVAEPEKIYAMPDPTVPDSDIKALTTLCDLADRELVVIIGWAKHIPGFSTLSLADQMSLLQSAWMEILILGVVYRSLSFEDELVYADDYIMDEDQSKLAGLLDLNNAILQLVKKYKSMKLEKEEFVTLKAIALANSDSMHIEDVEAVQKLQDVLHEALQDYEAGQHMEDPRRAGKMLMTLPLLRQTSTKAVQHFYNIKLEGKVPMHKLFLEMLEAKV

Cc1ccc(C(=O)c2cc(O)c(O)c([N+](=O)[O-])c2)cc1
active: [2] 21.8 µM
not listed: [12] | [13] | [14] | [15] | [16] | [17] | [18]
inactive: all other assays above

Cc1ccc(C(=O)O)o1
not listed: [14] | [15] | [16] | [17] | [18]
inactive: all other assays above

CC(C)(N)CO
not listed: [5] | [17] | [18]
inactive: all other assays above

O=C(O)c1cccc([N+](=O)[O-])c1
not listed: [4] | [11] | [14] | [15] | [16] | [18]
inactive: all other assays above

C=C(C)[C@@H]1CCC2=CC(=O)C[C@@H](C)[C@]2(C)C1
not listed: [6] | [10] | [11] | [12] | [15] | [16] | [17]
inactive: all other assays above

CCC(=O)/C=C/C1C(C)=CCCC1(C)C (stereo not drawn)
active: [2] 35 µM
not listed: [14] | [15] | [16] | [18]
inactive: all other assays above

Cc1ccc(S)cc1
active: [8] 24.4 µM | [14] 25.4 µM | [13] 53.5 µM
not listed: [11] | [15] | [16] | [17]
inactive: all other assays above

CCCCNC(=O)NS(=O)(=O)c1ccc(N)cc1
not listed: [12] | [14] | [16] | [17] | [18]
inactive: all other assays above

O=Cc1ccc(F)cc1
not listed: [12] | [13] | [15] | [16] | [18]
inactive: all other assays above

O=C(O)c1cn(-c2ccc(F)cc2)c2cc(N3CCNCC3)c(F)cc2c1=O
not listed: [4] | [7] | [11] | [14] | [15] | [16]
inactive: all other assays above

CN1Cc2c(N)cccc2C(c2ccccc2)C1 (stereo not drawn)
not listed: [7] | [11] | [12] | [14] | [15] | [16]
inactive: all other assays above

CO[Si](C)(OC)c1ccccc1
active: [11] 7.98 µM
not listed: [10] | [12] | [15] | [16] | [17]
inactive: all other assays above

From PubChem BioAssay (EPA / NIEHS)
